# Measurements as given in PubChem BioAssay (NCI).
# This is part of a sample that, as a whole, favours compounds with a hit. Of some 79,000 tested, about 15% had one in any assay. Unmarked numbers belong to inactive results. The source made the active and inactive calls. Cut-off read from the data, not from the text of the source: active = growth inhibition above about 70%; inactive = the rest.
# What was measured:
# [1] = NCI Yeast Anticancer Drug Screen. Data for the rad50 strain (AID 155);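 note: 0% = growth of vehicle-only cultures of the same strain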; settings: S. cerevisiae rad50 strain growth inhibition, hits give high values
# In short: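 Compounds were tested on a yeast strain with an engineered DNA damage repair alteration; the reported value is growth inhibition normalised to vehicle treatment.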
# [2] = NCI Yeast Anticancer Drug Screen. Data for the mec2-1 strain (AID 157); settings: S. cerevisiae mec2-1 strain, hits give high values
# In short: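 Mutant yeast (mec2-1) grown with compound; growth inhibition relative to vehicle control reported.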
# [3] = NCI Yeast Anticancer Drug Screen. Data for the sgs1 mgt1 strain (AID 161);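 note: 0% = growth of cultures given vehicle only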; settings: S. cerevisiae sgs1 mgt1 strain, hits give high values
# In short: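 Compounds are added to genetically altered yeast, and growth is compared with cultures given vehicle alone to give percent inhibition.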
# [4] = NCI Yeast Anticancer Drug Screen. Data for the cln2 rad14 strain (AID 165);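 note: 0% = growth equal to vehicle treated cultures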; settings: S. cerevisiae cln2 rad14 strain, hits give high values
# In short: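 Readout is yeast growth inhibition versus vehicle-treated controls, using a strain with cln2 and rad14 alterations exposed to compound.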
# [5] = NCI Yeast Anticancer Drug Screen. Data for the bub3 strain (AID 167); settings: S. cerevisiae bub3 mutant strain, hits give high values
# In short: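 Growth of a checkpoint-deficient yeast mutant is measured after compound exposure. Values represent inhibition relative to vehicle.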
# [6] = NCI Yeast Anticancer Drug Screen. Data for the mlh1 rad18 strain (AID 175); settings: S. cerevisiae mlh1 rad18 strain growth inhibition, hits give high values
# In short: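 Genetically defined yeast (DNA repair-deficient) exposed to compounds; growth inhibition determined relative to vehicle.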
# [7] = at 5.0 µM (retest, dose inferred, filed as 0.5)
# [8] = at 50.0 µM (retest, dose inferred, filed as 5.0)
Compound,"growth inhibition [1, 7]","growth inhibition [1, 8]",growth inhibition ([1]; at 50.0 µM),"growth inhibition [2, 7]","growth inhibition [2, 8]",growth inhibition ([2]; at 50.0 µM),"growth inhibition [3, 7]","growth inhibition [3, 8]",growth inhibition ([3]; at 50.0 µM),"growth inhibition [4, 7]","growth inhibition [4, 8]",growth inhibition ([4]; at 50.0 µM),"growth inhibition [5, 7]","growth inhibition [5, 8]",growth inhibition ([5]; at 50.0 µM),"growth inhibition [6, 7]","growth inhibition [6, 8]",growth inhibition ([6]; at 50.0 µM)
O=C(CC(c1cccnc1)C(C(=O)c1ccc(Cl)cc1)C(CC(=O)c1ccc(Cl)cc1)c1cccnc1)c1ccc(Cl)cc1 (stereo not given),80% (active),92% (active),59.3%,48%,95% (active),65.2%,56%,96% (active),52.2%,32%,96% (active),36.9%,11%,92% (active),30.8%,63%,93% (active),87.1% (active)
CCOC(=O)C(NNc1ccccc1)C(c1ccccc1)[P+](c1ccccc1)(c1ccccc1)c1ccccc1 (stereo not given),78% (active),99% (active),99.5% (active),94% (active),99% (active),99.7% (active),85% (active),99% (active),99.7% (active),59%,99% (active),99.5% (active),91% (active),99% (active),99.4% (active),95% (active),99% (active),99.7% (active)
Nc1cc(Br)c2cccnc2c1O,81% (active),98% (active),97.2% (active),44%,98% (active),94.7% (active),67%,98% (active),98% (active),28%,98% (active),94.2% (active),35%,98% (active),93.7% (active),86% (active),98% (active),95.7% (active)
SCCCCCCCCCCS,0%,98% (active),98.9% (active),0%,99% (active),99.4% (active),1%,89% (active),99% (active),4%,94% (active),87.3% (active),2%,99% (active),97.5% (active),-1%,96% (active),99.1% (active)
OC(c1cc(-c2ccc(Cl)cc2Cl)nc2ccccc12)C1CCCCN1 (stereo not given),-6%,98% (active),98.8% (active),-4%,99% (active),72.2% (active),-5%,99% (active),99.1% (active),-3%,97% (active),64.7%,0%,99% (active),98.8% (active),-6%,99% (active),97.3% (active)
O=C1c2ccc(O)cc2C(=O)c2c1ccc(O)c2O,28%,97% (active),76% (active),26%,95% (active),67.3%,46%,96% (active),83% (active),9%,73% (active),41.3%,37%,94% (active),76.9% (active),45%,97% (active),77.4% (active)
O=C1C(Cl)=C(c2ccc([N+](=O)[O-])cc2)C(=O)c2c(O)cccc21,79% (active),95% (active),90% (active),100% (active),99% (active),93.3% (active),28%,95% (active),91.7% (active),82% (active),97% (active),90% (active),99% (active),94% (active),90.8% (active),99% (active),97% (active),88.3% (active)
O=c1[nH][nH]c(=O)c2c1nc(SCc1ccccc1)n2Cc1ccccc1,-3%,-4%,8.05%,-3%,5%,-10.9%,-1%,2%,1.25%,-3%,-4%,75.8% (active),-6%,-4%,2.3%,-2%,7%,9.45%
Cc1ccc(SCC#CC#CCS(=O)c2ccc(C)cc2)cc1 (stereo not given),100% (active),98% (active),98.3% (active),87% (active),99% (active),98.5% (active),100% (active),99% (active),97.8% (active),44%,98% (active),98% (active),82% (active),98% (active),97% (active),97% (active),98% (active),97.6% (active)
OC1(c2ccccc2)CCN(c2c3ccccc3nc3ccccc23)CC1,0%,63%,98.9% (active),3%,75% (active),99.5% (active),6%,75% (active),97.6% (active),5%,30%,99% (active),0%,58%,99.3% (active),-2%,68%,99.4% (active)
